p53 reactivator: re-activators of mutant p53 | H1299 p53-A138V BP100-luciferase reporter, luminescence, 24 h | Potency, µM (titrated, usually from 92.2 µM), inactives show at the top dose activity change, positive = activation, most hits filed as activators | 320,000 tested, 0.063% active | AID 504706; note: potency is the fitted concentration of half-maximal effect; % of control where 0% means no effect; nearly all actives have a fitted effect of over 45% in size
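H1299 (p53-null), stable ts p53-A138V + BP100-Luc; 1000 cells/well, Opti-MEM/10% FBS; cpd 4 pt, 1:5; 24 h, 37 deg C, 5% CO2; detection reagent 10 min RT; luminescence.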
PINK1 expr mod: changes PINK1 expression | 410,000 tested, 0.2% active | PINK1 immunofluorescence, high-content cytometry, 24 h | AID 624263 | Potency, µM (series often up to 76.6 µM), inactives show top-dose activation (PINK1 increase), most hits filed as activators; active = well fitted activation curve with a large enough effect; inconclusive = small, poorly fitted or top-dose-only effect; cell line not stated here; note: potency is the fitted concentration of half-maximal effect; % of control where 0% means no effect; nearly all actives have a fitted effect of over 65% in size
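A stable cell line was treated with compounds at 5 concentrations for 24 hours, with CCCP as control. PINK1 levels and mitochondrial localization were measured by immunofluorescence with mitochondrial, cell and nuclear markers after fixation, read by laser-scanning cytometry.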
CCT modulator: cytosolic chaperonin activity modulation. purified chaperonin ATPase assay, HTRF ADP detection, 30 min. activity change, % (no concentration beside the values), hits read low. 360,000 tested, 0.3% active. AID 651819; in the data active = activity change below about -30%; note: % is set by controls: 0 for no effect and ±100 for the full control effect
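We incubate TRiC, 40 or 20 nM final, with library compounds at 76 uM and 10 uM ATP for 30 min at 37 °C. ADP formed is detected with Transcreener HTRF reagents after 30 min at room temperature.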
ALOX12 inh: blocks human arachidonate 12S-lipoxygenase; P18054; purified 12hLO, xylenol orange hydroperoxide absorbance; Potency, µM (highest dose often 108 µM), inactives show top-dose activity change, negative = inhibition, hits mostly inhibitors; 580,000 tested, 1.1% active; note: potency is the fitted concentration of half-maximal effect; % is set by controls: 0 for no effect and ±100 for the full control effect
Target sequence (P18054 whole entry, looked up): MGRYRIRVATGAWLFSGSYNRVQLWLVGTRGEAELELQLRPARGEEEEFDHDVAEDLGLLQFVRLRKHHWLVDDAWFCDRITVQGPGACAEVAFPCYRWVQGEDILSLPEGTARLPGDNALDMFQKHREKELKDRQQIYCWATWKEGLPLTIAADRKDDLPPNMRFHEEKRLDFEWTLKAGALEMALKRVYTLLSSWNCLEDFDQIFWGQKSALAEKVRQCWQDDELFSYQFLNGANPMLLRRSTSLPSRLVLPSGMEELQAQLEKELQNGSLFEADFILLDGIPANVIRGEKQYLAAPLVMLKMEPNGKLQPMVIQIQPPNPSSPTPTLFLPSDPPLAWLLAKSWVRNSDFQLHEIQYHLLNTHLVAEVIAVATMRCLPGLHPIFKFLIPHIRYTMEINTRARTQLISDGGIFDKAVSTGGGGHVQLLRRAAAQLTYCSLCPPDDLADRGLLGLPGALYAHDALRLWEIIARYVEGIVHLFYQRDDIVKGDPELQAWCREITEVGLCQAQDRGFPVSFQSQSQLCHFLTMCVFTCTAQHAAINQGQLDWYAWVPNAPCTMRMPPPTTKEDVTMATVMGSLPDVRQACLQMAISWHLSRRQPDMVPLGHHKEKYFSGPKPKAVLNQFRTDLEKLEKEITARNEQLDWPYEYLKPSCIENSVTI
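Purified human 12hLO (150 nM final) in 25 mM Hepes, 0.01% Triton X-100, pH 7.0 was preincubated 15 min at room temperature with compound. Then 40 uM arachidonic acid was added, 30 min. Hydroperoxide was read by Fe-XO absorbance ratio 573/405 nm.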
Mm-Cpn inhibitor: blocks the Methanococcus maripaludis chaperonin Mm-Cpn. purified Mm-Cpn ATPase, ADP Transcreener TR-FRET. Potency, µM (titrated, usually from 76.9 µM), without a hit: top-dose activity, negative = inhibition, hits mostly inhibitors. 330,000 tested, 0.031% active. AID 504842; note: potency is the fitted concentration of half-maximal effect; % is set by controls: 0 for no effect and ±100 for the full control effect; nearly all actives have a fitted effect of over 80% in size
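ATPase read-out: TR-FRET ADP immunoassay (anti-ADP Eu cryptate vs ADP-d2), ex 320 nm, em 590/665 nm; signal drops as ADP forms. Enzyme 25 nM, ATP 10 uM, 30 min at 37°C after 10 min compound preincubation.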
ASM inhibitor: inhibitors of human secretory acid sphingomyelinase; placental ASM, HMU-PC fluorogenic substrate, 60 min; Potency, µM (series often up to 57.5 µM), for inactives: top-dose activity change, negative = inhibition, most hits filed as inhibitors; 340,000 tested, 0.006% active; AID 504937; note: potency is the fitted concentration of half-maximal effect
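qHTS format. ASM enzyme prepared from human placenta hydrolyses the fluorogenic substrate HMU-PC0 (9 uM final) over 60 min at 37 °C after a 10 min compound preincubation.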
* marks the source's active call; other numbers are inactive results; i = inactive; ? = inconclusive; / = not tested or not shown; [ ] = another dose, or the depositor's remark. A selection: hits, their analogues and other compounds. The true share with any hit is near 1.4%. Unless noted, calls come from the whole dose curve; as a rule, active = well fitted curve in the direction sought with a large enough effect; inconclusive = small, poorly fitted or top-dose-only effect, or another doubt; inactive = no such curve, though single readings can be large; an effect the other way counts as inactive or inconclusive.

SMILES	p53 reactivator	PINK1 expr mod	CCT modulator	ALOX12 inh	Mm-Cpn inhibitor	ASM inhibitor
Cc1nn(Cc2cccc(Cl)c2)c(C)c1NS(=O)(=O)c1c(C)nn(C(F)F)c1C	/	/	/	3%	/	/
C[C@H]1[C@@H]2[C@@H](O)[C@H]([C@H](C)C(=O)N3CCCC3)CC[C@@]2(C)CC[C@@H]1NC(=O)c1cccc(F)c1	/	/	/	16%	/	/
COc1cc(-c2cc(C(=O)NCc3ccco3)c3ccccc3n2)cc(OC)c1OC	-6%	4%	2	?	-2%	-1%
Nc1ccccc1N=Nc1ccccc1N	/	9%	-2	1%	-5%	1%
COc1cc(C(=O)Nc2nnc(S(=O)(=O)N3CCCCCC3)s2)cc(OC)c1OC	-2%	2%	-32*	6%	-3%	25%
S=C(Nc1ccc(Cl)cc1Cl)N1CCCCC1	?	3%	-66*	7%	2%	-3%
Cn1c(CN2CCCCC2)nc2cc(NC(=O)c3ccc(Cl)cc3)ccc21	2%	-1%	-48*	-18%	1%	11%
CC1=NN(c2ccccc2)C(=O)/C1=C/C=C/c1ccccc1	-26%	-2%	-1	17%	-2%	-22%
CC1=C(C(=O)OCc2ccccc2)C(/C=C/c2ccccc2)NC(=S)N1 (centres undefined)	-24%	4%	-2	18µM*	-2%	-7%
Cn1c(CN2CCOC[C@H]2c2ncc(-c3ccc(Cl)cc3)[nH]2)nc2ccccc21	/	/	/	35µM*	/	/
O=c1cc(-c2ccc(O)c(O)c2)oc2c1ccc1ccccc12	-6%	?	-2	0.35µM*	1%	-18%
O=C(NC1CCCCCC1)c1ccc(Oc2nccnc2N2CCCCC2)cc1	/	/	/	0%	/	/
COc1cc(-c2nc(-c3ccccc3)c(-c3ccc(Br)cc3)[nH]2)cc(OC)c1O	/	?	/	20µM*	/	/
Cc1ccc(C)c(NC(=S)N2CCN(c3cccc(C(F)(F)F)c3)CC2)c1	-1%	3%	0	-4%	1%	-2%
C#CCOc1ccc(C2C(C#N)=C(N)Oc3cc(O)ccc32)cc1 (centres undefined)	/	1%	-1	28µM*	-7%	1%
COc1ccc(-n2c(COc3cccc(C)c3)n[nH]c2=S)cc1	/	2%	0	8.9µM*	1%	3%
CCOC(=O)c1cc(-c2ccco2)nc2c1c(C)nn2-c1ccccc1Cl	/	/	/	32µM*	/	/
Cc1ccc(C(=O)N/C(=C\c2ccc(Br)cc2)c2nc(=S)[nH][nH]2)cc1	-8%	-2%[38.3 µM]	-1	16µM*	0%	?
CC[N+](C)(CC)CC(C[N+](C)(CC)CC)OCc1ccccc1	/	/	/	14µM*	/	/
CCCNC(=O)c1ccc2c(=O)n3c(-c4ccc(C)cc4)csc3nc2c1	1%	3%	0	11µM*	-9%	i
CCOc1ccccc1OCCN1CCC(Cc2ccccc2)CC1	2%	0%	1	-23%	2%	-4%
CC1CCc2c(sc(Nc3nc4c(F)cccc4s3)c2C(N)=O)C1 (centres undefined)	6%	7%	-2	45µM*	-14%	230%
CN(Cc1ccccc1N1CCCC1)C(=O)c1ccc(S(=O)(=O)N2CCCC2)cc1	/	/	/	-36%	/	/
CCCOc1ccc(CNC2CC2)cc1	/	/	/	-3%	/	/
Cc1cccc(CNC(=O)CCCNC(=O)C(C)(C)C)c1	/	/	/	-24%	/	/
SMILES	p53 reactivator	PINK1 expr mod	CCT modulator	ALOX12 inh	Mm-Cpn inhibitor	ASM inhibitor
COc1ccc(-n2c(-c3ccco3)n[nH]c2=S)cc1	1%	0%	-9	?	-15%	4%
O=C(NCCc1ccccc1)C12CC3CC(CC(Cl)(C3)C1)C2	/	/	/	-13%	/	/
C=CCn1c(SCC(=O)O)nnc1-c1ccc(C(C)(C)C)cc1	-4%	3%	-31*	?	-6%	2%
CCOc1ccc(C(CN2CCOCC2)C(C)=O)cc1OC (centres undefined)	/	-1%	-1	32µM*	/	/
O=C(COC(=O)COc1ccc2c(c1)CCC2)NC1CCS(=O)(=O)C1 (centres undefined)	/	/	/	7%	/	/
Nc1ccc2[nH]c(=S)[nH]c2c1	/	-2%	0	?	/	-2%
CC(/C=C\c1ccccc1)=C/C(=O)O	-3%	-1%	-3	4%	5%	-3%
Cc1ccc(C2=NC(C(F)(F)F)(C(F)(F)F)c3c(n(-c4ccccc4)c(=O)[nH]c3=O)N2)cc1	/	/	/	35%	/	/
CC1Cc2cc(/C(O)=C3/C(=O)C(=O)N(Cc4cccnc4)C3c3cccc(O)c3)ccc2O1 (centres undefined)	14%	1%	-79*	-23%	1%	4%
CC(=O)NC1C(=O)N(CCN2CCOCC2)c2ccc(Cl)cc21 (centres undefined)	1%	0%	-30*	40µM*	-6%	3%
CC(CN1CCN(C/C=C/c2ccccc2)CC1)c1ccccc1 (centres undefined)	/	1%	1	0.79µM*	1%	0%
CSc1ccc(-c2sc(Nc3ccccc3)n[n+]2-c2ccccc2)cc1	9%	2%	0	/	-17%	-16%
C/C(=N\Nc1nc2c(s1)CCCC2)c1ccc(Cl)cc1	17%	-2%	-1	40µM*	1%	-3%
CC/C(=N/Nc1ccccc1)c1cnnc(-c2ccccc2)n1	-13%	?	0	?	-1%	-4%
Oc1ccc(CCc2n[nH]c(=S)n2-c2ccc(F)cc2)cc1	-6%	0%	0	25µM*	-4%	0%
Cc1cc(C)c(S(=O)(=O)Nc2ccc(-c3ccc(N4CCC(C)CC4)nn3)cc2)cc1C	/	0%	/	-9%	/	/
CCOC(=O)C(NC(=O)COc1cccc2ccccc12)C(=O)OCC	/	/	/	-5%	/	/
O=C(O)CCC(CNS(=O)(=O)c1ccc(Cl)cc1)C(F)(F)F (centres undefined)	/	/	/	-23%	/	/
Cc1ccc(C(=O)NCCn2c(C)cc3ccccc32)cc1	/	/	/	-7%	/	/
S=c1[nH]c(-c2cccc(Cl)c2)cs1	/	/	/	8.9µM*	/	/
Cn1cc(CN2CCC(C(=O)NC(c3ccc(F)cc3)c3ccc4ccccc4n3)CC2)c2ccccc21 (centres undefined)	/	-1%	2	45µM*	/	/
COc1ccc(/C=C/c2ccc3ccccc3n2)cc1OC	/	2%	/	28µM*	/	/
COc1ccc(/C=C2/C(=O)ON=C2c2ccccc2)cc1OC	-6%	0%	-2	?	0%	-1%
CC(C)(CO)NCc1cccc2ccccc12	/	/	/	-56%	/	/
c1c[nH]c(-c2ccn[nH]2)c1	/	/	/	9%	/	/
COc1ccc(/C=C2\C(=O)ON=C2c2ccccc2)cc1OC	/	-1%	2	7.1µM*	2%	5%
O=C(OCc1cccs1)C1=NN(C2CCS(=O)(=O)C2)C(=O)CC1 (centres undefined)	/	/	/	57%	/	/
CCOC(=O)CCNC(=O)c1ccc(Br)cc1Cl	/	/	/	48%	/	/
